Measured values reported in PubChem BioAssay AID765 (NMMLSC, 2007).

target: N-formyl peptide receptor 2 (Homo sapiens) (UniProt P25090); assay: human FPR2 ligand displacement single-point screen – cell-based, flow cytometry, single concentration (AID 765); details: FPRL1-expressing cells, fluorescent ligand binding inhibition, hits give high values; at 5.1 µM unless noted
Sequence (P25090 whole entry, looked up): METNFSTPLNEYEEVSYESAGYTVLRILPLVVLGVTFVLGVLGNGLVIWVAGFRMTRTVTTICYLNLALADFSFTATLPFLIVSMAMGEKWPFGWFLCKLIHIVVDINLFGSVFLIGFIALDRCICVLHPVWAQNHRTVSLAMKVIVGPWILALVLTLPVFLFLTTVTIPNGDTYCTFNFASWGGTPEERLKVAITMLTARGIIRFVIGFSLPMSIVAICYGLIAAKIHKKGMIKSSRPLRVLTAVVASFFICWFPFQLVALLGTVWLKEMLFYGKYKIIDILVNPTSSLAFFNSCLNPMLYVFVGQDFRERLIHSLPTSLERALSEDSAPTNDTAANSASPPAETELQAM

inhibition, inactive:
FC(F)(F)c1nc(N2CCN(Cc3ccccc3)CC2)nc2c1CCCCC2 11.8% [at 5.7 µM], COc1ccc(-c2cn3cccnc3n2)cc1NC(=O)C(C)Oc1ccccc1 (centres undefined) -8.6% [at 5.7 µM], CC(C)(C)OC(=O)N1CCN(c2nc(-c3ccccc3)c3cc(Br)ccc3n2)CC1 -2.1% [at 4.7 µM], O=C(O)/C=C/C(=O)N1CCN(c2nc(-c3ccccc3)c3ccccc3n2)CC1 6.6% [at 5.7 µM]
